Assay outcomes deposited in PubChem BioAssay by several laboratories.
Most compounds without a hit are left out; they make up all but 1.6% or so of the library.
RN4220 kill = S. aureus RN4220 growth inhibition; OD600, 16 h; inhibition, % (test concentration not listed); 330,000 compounds, 0.33% hits; in the data active means inhibition above about 85%
PfHsp40 yeast = restores yeast growth despite PfHsp40 toxicity | S. cerevisiae expressing PfHsp40, growth rescue, ATP luminescence | growth rescue, % at 12.5 µM | 340,000 compounds, 0.68% hits | AID 504582; in the data active means growth rescue above about 28%, passing the limit was not always enough;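 further: yeast W303a lacking pdr1 and pdr3 grown in galactose medium; growth measured after three days at 30 °C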
BJeLR lethal = kills HRASV12-expressing BJeLR cells; inhibition, % (no concentration beside the values); BJeLR (HRASV12) viability, CellTiter-Glo ATP luminescence, 48 h; AID 1554; 300,000 compounds, 0.17% hits; in the data active means inhibition above about 50%
CCHF vOTU inh = blocks the CCHF virus ovarian tumor domain protease; CCHFV vOTU protease, Pep-AMC fluorescence; inhibition, % at 11.5 µM; 370,000 compounds, 0.55% hits; in the data active means inhibition above about 30%
ugtP null kill = growth inhibition of S. aureus ugtP deletion strain | S. aureus RN4220 ugtP deletion, OD600 growth, 16 h | growth inhibition, % (test concentration not listed) | 330,000 compounds, 0.54% hits | AID 1259309; in the data active means growth inhibition above about 68%
Numbers stand for hits; 0 = inactive; ? = inconclusive; - = no result given; ! = not confirmed by another sample.

SMILES	RN4220 kill	PfHsp40 yeast	BJeLR lethal	CCHF vOTU inh	ugtP null kill
C#CCOCCOCCOCCNc1nc(N2CCN(C(=O)C(CCC(=O)O)n3cc(C(N)CCCCN)nn3)CC2)nc(N2CCN(C(=O)C(CCCCN)n3cc(C(N)CC(N)=O)nn3)CC2)n1 (stereo not drawn)	0	-	-	-	0
CC(Cc1ccccc1)C(=O)NC(CO)Cc1ccccc1 (stereo not drawn)	0	-	-	-	0
O=c1c(O)c(-c2ccccc2)oc2ccccc12	-	219.5	-	0	-
O=S(=O)(Nc1cccc2ccccc12)c1ccccc1	0	0	0	0	0
CC1(C)CC[C@]2(C(=O)O)CC[C@]3(C)C(=CCC4[C@@]5(C)CCC(O)C(C)(C)C5CC[C@]43C)C2C1 (stereo partly drawn)	0	-	-	-	91.3!
CCOc1cc(C(=O)NN=C/C(Br)=C/c2ccccc2)cc(OCC)c1OCC	0	-	-	-	0
COc1ccc(C=CC(=O)c2ccc([N+](=O)[O-])o2)cc1	0	-	-	-	92.7
COC(=O)c1cc(=O)n(-c2ccc(C(F)(F)F)cc2)[nH]1	0	189.6	0	0	0
CSCCC(NC(=O)c1ccccc1Cl)C(=O)NCc1ccncc1 (stereo not drawn)	0	0	-	0	0
CCOC(=O)N=Nc1c(O)n(CC(=O)OC)c2ccccc12	0	0	0	0	0
COCCCNC(=S)NC1CC2CCC(C1)N2Cc1ccccc1 (stereo not drawn)	0	34.8	0	0	0
O=C1C=C(c2ccc3[nH]ccc3c2)CC(c2ccc(Cl)cc2)C1 (stereo not drawn)	0	-	-	-	0
COC(=O)[C@@]1(Cc2ccc(F)cc2)C2c3cc(C(=O)N(C)C)n(Cc4ccccn4)c3CC2CN1C(=O)c1ccccc1 (stereo partly drawn)	0	-	-	-	0
O=C(c1ccc(Cl)c(Cl)c1)N1CCC(=O)N(C(COCc2ccc(Cl)cc2)Cc2ccccc2)CC1 (stereo not drawn)	0	30	0	0	0
Cc1onc(-c2c(Cl)cccc2Cl)c1COC(=O)c1ccc(Cl)cc1	0	0	0	0	88.6
O=C(CN1/C(=C(/O)c2ccccc2)C(=O)c2ccccc2S1(=O)=O)c1ccccc1	0	80	0	0	0
COc1ccc(-c2sc3ccccc3c2-c2ccc(O)cc2)cc1	-	?	-	0	-
O=S(=O)(Nc1cccc2cccnc12)c1ccccc1	-	0	74	0	-
Cc1nc2ccc(Br)cc2c(-c2ccccc2)c1C(=O)O	-	0	0	0	-
CN1C(=CC=NNC(=O)c2ccccc2Br)C(C)(C)c2ccccc21	0	-	-	-	88.0
O=C(C1=CC(c2ccc(Br)cc2)CC(OCCCCO)O1)N1CCN(Cc2ccc3c(c2)OCO3)CC1 (stereo not drawn)	0	-	-	-	0
CCOC(=O)c1sc2nc(CC(=O)OC)nc(NCCN(CC)CC)c2c1C	0	74	0	0	0
Cc1cc(C)cc(NC(=O)c2ccc(Cn3nc(C)c(Cl)c3C)o2)c1	0	0	0	0	0
C#Cc1ccc(C2C=C(C(=O)N3CCOCC3)OC(OCc3ccc(CO)cc3)C2)cc1 (stereo not drawn)	0	-	-	-	0
CCOCCCNC(=S)NC1CC2CCC(C1)N2Cc1ccccc1 (stereo not drawn)	0	0	0	0	0
SMILES	RN4220 kill	PfHsp40 yeast	BJeLR lethal	CCHF vOTU inh	ugtP null kill
CC(C)C(=O)NNS(=O)(=O)c1ccccc1[N+](=O)[O-]	0	55	0	0	0
CCn1c(SCC(=O)Nc2ccc(NC(C)=O)cc2)nc2c([nH]c3ccccc32)c1=O	0	41	0	0	0
COc1ccc(C2CC(=O)C=C(c3c(C)cc(C)cc3C)C2)cc1 (stereo not drawn)	0	-	-	-	0
CCOC(=O)C1C2COc3ccc(Br)cc3C2N2C(=O)N(c3cccc(C)c3)C(=O)[C@]12C (stereo partly drawn)	0	-	-	-	0
CC(=NNc1cc(-c2ccccc2)nc(-c2ccccc2)n1)c1ccc(O)c(C)c1	98.5	-	-	-	99.5
CCc1ccc([C@@H]2C[C@H]3[C@@H](CN2S(=O)(=O)c2ccc(C)cc2)C(=O)C[C@@H](c2ccccc2)N3S(=O)(=O)c2ccc(C)cc2)cc1	-	-	-	0	-
COc1ccc(-c2csc(NC(=O)c3ccccc3Br)c2C(=O)O)cc1	0	58	0	0	0
COc1ccc(/C=C/C(=O)c2cc(F)ccc2OC(=O)c2ccccc2C)cc1OC	0	0	77	0	0
O=C(O)c1cc(-c2ccc(/C=C3/SC(=S)N(Cc4ccccc4)C3=O)o2)ccc1Cl	97	0	-	0	101
CCOC(=O)C1=C(C)OC(N)=C(C#N)C12C(=O)N(C)c1ccccc12 (stereo not drawn)	90.5	0	0	0	0
Oc1cccc(C=NNc2cccc3cccnc23)c1	0	-	-	-	0
Cc1cccc(Cn2c(N3CCCCC3C)nc3c2c(=O)[nH]c(=O)n3C)c1 (stereo not drawn)	0	0	0	29.8	0
Cc1cccc(-c2oc3ccc(-c4ccc5c(c4)OCO5)cc3c2C=Cc2ccc(N)cc2)c1	0	-	-	-	0
COc1cccc(C=NNC(=O)c2ccc(N(C)S(=O)(=O)c3ccccc3)cc2)c1OC	0	-	-	-	0
O=C(CON=Cc1ccccc1)N1c2ccccc2Oc2ccccc21	0	-	-	-	0
COc1ccccc1C=NNC(=O)c1nnn(-c2nonc2N)c1-c1ccccc1	0	-	-	-	0
C#CCN1C(=O)C2(C(C#N)=C(N)OC(C)=C2C(=O)OCc2ccccc2)c2ccccc21 (stereo not drawn)	0	0	0	0	0
O=S(OCCN1CCOCC1)C(c1ccccc1)c1ccccc1 (stereo not drawn)	0	109.4	-	0	0
CCOC(=O)C1C2COc3ccc(Br)cc3C2N2C(=O)N(c3ccc(Cl)cc3)C(=O)[C@]12C (stereo partly drawn)	0	-	-	-	0
CCCCc1ccc(-c2ccc(Br)cc2)nc1	0	0	0	0	88
COc1ccc(-c2cn(CCC(=O)NCc3ccc(C)cc3)c(-c3ccncc3)n2)cc1	0	0	0	0	0
Cc1[nH]nc(-c2ccc(O)cc2O)c1Oc1ccccc1	0	0	0	0	0
COc1ccc(/C=C/C(=O)c2c(O)cc(C)oc2=O)c(OC)c1	0	0	0	0	99.7
CC(=O)N1c2c(cc(Br)cc2S(=O)(=O)N2CCN(c3ccccn3)CC2)CC1C (stereo not drawn)	0	52.5	0	0	0
C=CCC[C@H](Cc1ccc(F)cc1)C(=O)OC[C@H](Cc1c[nH]c2ccccc12)NC(=O)[C@H](CC=C)CC(=O)NCCO	-	32.2	-	0	-
SMILES	RN4220 kill	PfHsp40 yeast	BJeLR lethal	CCHF vOTU inh	ugtP null kill
CC(=O)N(Cc1c(C)nn(-c2ccccc2)c1Cl)c1ccc(Cl)cc1	0	0	0	0	0
CC(=O)Nc1cc(OC(C)=O)c2nonc2c1OC(C)=O	0	0	-	100.7	0
COc1cc(C=CC(=O)c2ccc([N+](=O)[O-])o2)ccc1O	0	-	-	-	99.1
NS(=O)(=O)c1ccc(NC(=O)c2cc(-c3cccs3)nc3ccccc23)cc1	-	0	62.7	0	-
CCN1C/C(=C/c2ccc(OC)c(O)c2)C(=O)/C(=C/c2ccc(OC)c(O)c2)C1	0	0	55	0	0
O=C(CCNc1n[nH]c(=O)[nH]c1=O)NN=Cc1ccc(Br)cc1	0	-	-	-	0
CSc1ccc(S(=O)(=O)Nc2c(C)cccc2C)cc1	0	0	0	0	0
CC(C)c1onc(C(=O)N2CCN(C(c3ccccc3)c3ccccc3)CC2)c1[N+](=O)[O-]	0	0	91	0	0
COC(=O)[C@@]12CCCCN1C(c1ccc(-c3ccc4c(c3)OCO4)c(OC)c1)C1C(=O)N(C)C(=O)C12 (stereo partly drawn)	0	-	-	-	0
